# RORgamma inh: blocks mouse ROR gamma transcriptional activity. P51450. Drosophila S2 Gal4-RORgamma UAS-luciferase reporter, 20 h. Potency, µM (highest dose often 53.6 µM), for inactives: at the highest dose activity change, negative = inhibition, most hits filed as inhibitors. 310,000 tested, 5.4% active. AID 2551; also: % is scaled to controls: 0 for no effect and ±100 for the full control effect; nearly all actives have a fitted effect of over 60% in size
# Target sequence (P51450 whole entry, looked up, the tested form may be a part): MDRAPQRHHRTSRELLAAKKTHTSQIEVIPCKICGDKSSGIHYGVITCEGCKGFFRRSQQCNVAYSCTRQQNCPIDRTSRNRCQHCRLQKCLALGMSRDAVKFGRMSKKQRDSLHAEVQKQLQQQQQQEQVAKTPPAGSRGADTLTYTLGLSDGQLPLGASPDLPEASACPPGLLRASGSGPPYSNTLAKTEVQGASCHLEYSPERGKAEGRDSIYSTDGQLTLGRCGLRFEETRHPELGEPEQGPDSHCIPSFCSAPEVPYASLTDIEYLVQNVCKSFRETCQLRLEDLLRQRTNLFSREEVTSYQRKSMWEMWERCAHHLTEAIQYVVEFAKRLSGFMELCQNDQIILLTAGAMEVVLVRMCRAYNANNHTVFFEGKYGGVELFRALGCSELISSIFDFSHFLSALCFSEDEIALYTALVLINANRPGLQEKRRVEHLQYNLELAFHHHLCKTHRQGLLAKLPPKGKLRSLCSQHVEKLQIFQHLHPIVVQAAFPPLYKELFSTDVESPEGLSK
#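 Stable Schneider cell line, Gal4 DNA-binding domain fused to ROR gamma, UAS-luciferase. Cmpd 1 hr RT → CuSO4 700 uM final → 20 hr RT → luciferase reagent 10 min → luminescence.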
# HepG2 viability: kills HepG2 cells in TGF-b inhibitor counter-screen; HepG2 CAGA-GFP viability, ATP luminescence, 18 h; Potency, µM (top dose mostly 46.1 µM), inactives show at the highest dose activity change, negative = cytotoxicity, most hits filed as cytotoxic; 410,000 tested, 0.76% active
#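 HepG2 CAGA-GFP cells (1000/well, DMEM with 1% FBS) received compound, then TGF-beta at 500 pg/mL final, and were incubated 18 hours at 37 degrees C. Viability was read by CellTiter-Glo luminescence. Media-only wells were set as complete cell-killing and DMSO as no toxicity.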
# TGFb SMAD3 inh: inhibitors of TGF-b signaling | HepG2 CAGA-GFP TGF-b/SMAD3 reporter, GFP fluorescence, 18 h; TGF-beta stimulated, 500 pg/mL final | Potency, µM (series often up to 46.1 µM), for inactives: at the highest dose activity, negative = inhibition, usual class: inhibitors | 410,000 tested, 1.2% active; also: % is scaled to controls: 0 for no effect and ±100 for the full control effect; nearly all actives have a fitted effect of over 65% in size
#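 First, reporter cells (HEPG2 CAGA-GFP) rested 2 h at 37 degrees C. Next, compounds were pinned in and TGF-beta added to 500 pg/mL final. After 18 h, GFP was imaged per cell and summed per well.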
# VP16 counter: Gal4-VP16 reporter inhibition counter-screen; Drosophila S2 Gal4-VP16 UAS-luciferase, luminescence, 20 h; Potency, µM (doses to about 53.6 µM), inactives show at the highest dose activity, negative = inhibition, hits mostly inhibitors; 310,000 tested, 3.5% active; AID 2546;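 also: Gal4-VP16 expression switched on by copper sulfate through the metallothionein promoter; % is scaled to controls: 0 for no effect and ±100 for the full control effect; nearly all actives have a fitted effect of over 50% in size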
# ATXN2 expr inh: ATXN2 expression inhibition; HEK-293 ATXN2-luciferase reporter, luminescence, 24 h; Potency, µM (titrated, usually from 57 µM), for the others: at the top dose activity change, negative = inhibition, hits mostly inhibitors; 360,000 tested, 0.72% active; AID 1745845; also: % is scaled to controls: 0 for no effect and ±100 for the full control effect; nearly all actives have a fitted effect of over 55% in size
#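 ATXN2-luciferase reporter cells (luciferase flanked by upstream and downstream ATXN2 gene portions) were treated 24 h at 37 °C with compounds at up to 57 uM. SteadyGlo luminescence gave expression; GF-AFC fluorescence gave viability.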
# S2 tox: cell viability loss in ATXN counter-screen | S2 cells (HEK-293 line with an ATXN2-luciferase reporter) viability, CellTiter-Fluor protease fluorescence, 24 h | Potency, µM (top dose mostly 56.7 µM), hits mostly cytotoxic | 400,000 tested, 0.49% active | AID 651635; also: nearly all actives have a fitted effect of over 40% in size
# An asterisk follows results filed as active; i = inactive; ? = inconclusive; . = not tested or not shown; [ ] = dose if it differs, or a comment. An excerpt weighted towards active compounds, which were near 6.1% of everything screened. Calls follow the shape of the dose curve; as a rule, active = well fitted curve in the direction sought with a large enough effect; inconclusive = small, poorly fitted or top-dose-only effect, or another doubt; inactive = no such curve, though single readings can be large; an effect the other way counts as inactive or inconclusive. Potency is read from the fitted curve at half-maximal effect.
SMILES,RORgamma inh,HepG2 viability,TGFb SMAD3 inh,VP16 counter,ATXN2 expr inh,S2 tox
CCOC(=O)Cc1[nH]nc2c1C(C1C=CCCC1)C(C#N)=C(N)O2 (centres undefined),21%,20µM*,?,?,-8%,i
CN(C)c1ccc(C(=O)NCCCCCCC(=O)NO)cc1,.,.,.,.,171%,.
COc1cccc(-c2csc(N3CCN(C(=S)Nc4ccccc4Cl)CC3)n2)c1,11µM*,-23%,?,?,13%,i
N#Cc1c(Nc2ccccc2Cl)s[nH]c1=O,1.3µM*,-143%,0%,3.2µM*,-11%,i
Cc1cccc2cc(C#N)c(NCCNS(=O)(=O)c3ccccc3)nc12,-9%,-19%,12%,5%,-6%,.
S=C(Nc1ccc(Cl)cc1Cl)Nc1ccccc1Oc1ccccc1,10µM*,-7%,?,?,-2%,?
C=CC(=O)Nc1ccc(N(C)c2ccnc(Nc3ccc(N4CCN(C)CC4)cc3)n2)cc1,.,-3%,?,.,-37%,14µM*
CC(=O)Nc1ccc(NC(=O)c2nc(SCc3ccccc3F)ncc2Cl)cc1,.,-48%,0%,.,.,.
COc1ccc(NC(=S)NCc2ccco2)c(OC)c1,10µM*,22%,18%,4%,5%,i
O=C(O)c1ccc(N/N=C/c2ccc(OC(=O)c3ccccc3Cl)cc2)cc1,0.4µM*,3%,18%,0.32µM*,?,i
CCCC[C@@H](CNC)NC[C@H](Cc1ccc(O)cc1)NCCc1ccc(OCC)cc1,-34%,13µM*,?,-4%,?,?
C=CCC1(CC=C)CCCN1C(=O)c1cc(COc2cccc(C(F)(F)F)c2)on1,-29%,12%,?,13µM*,-22%,i
S=c1nc[nH]c2n[nH]nc12,.,-30%,5%,.,.,.
COc1cc(/C=C2/C=Cc3ccccc32)ccc1N(C)C,.,-48%,-1%,.,.,.
CCO[C@@H]1OC(C(=O)N2CCN(Cc3ccc4c(c3)OCO4)CC2)=C[C@H](C2CCCCC2)[C@H]1CCCO,14%,-1%,?,-13%,?,18µM*
COc1ccc(C(=O)c2c(N)c(C(=O)Nc3cccc(OC)c3)c3ccccn23)cc1,.,-1%,11%,.,-15%,i
Cc1ccc(S(=O)(=O)Nc2ccc(NC(=O)Nc3cccc(C(F)(F)F)c3)cc2)cc1,?,18µM*,16µM*,?,?,?
O=C(NCc1ccccc1Cl)c1ccc(NC(=O)c2nsc3ccccc23)cc1,.,-28%,3%,.,36%,i
CCOc1ccc(C(=O)Nc2ccc(C(=O)OCc3cc(=O)n4c(C)csc4n3)cc2)cc1,.,-16%,22µM*,.,.,.
COc1ccc(OCCn2cc(/C=N/NC(=O)c3ccncc3)c3ccccc32)cc1,5µM*,-40%,?,8.9µM*,-11%,i
COc1ccccc1-c1ccnc(-n2ncc(C(=O)N3CCN(C4CCCC4)CC3)c2-c2ccco2)n1,.,.,.,.,.,i
C=CCOC(=O)/C=C/NC(=O)/C=C/C=C/CCCCCCCC(C)O (centres undefined),-6%[10 µM],.,.,0%[10 µM],.,.
Cc1cccc(-c2nc3cc(NC(=O)COc4ccccc4F)ccc3o2)c1,.,3%,1%,.,5%,i
CC(=O)Nc1ccc(NC(=O)c2cccc(Oc3ccccc3)c2)cc1,1%,-18%,-36%,3%,-5%,i
Cn1cccc1/C=N/n1c(-c2ccco2)n[nH]c1=S,11µM*,-1%,5%,-4%,5%,i
SMILES,RORgamma inh,HepG2 viability,TGFb SMAD3 inh,VP16 counter,ATXN2 expr inh,S2 tox
COc1ccccc1-c1nnc(SCCOc2ccccc2C)o1,.,-25%,-3%,.,-5%,i
S=C(N/N=C/c1ccco1)NC1CC2CCC1C2 (centres undefined),0.56µM*,7%,-3%,2.2µM*,64%,i
O=C(N/N=C/c1sc(N2CCOCC2)nc1-c1ccccc1)c1ccccc1O,2.2µM*,-39%,?,2.8µM*,?,i
CC(=O)OC1CC[C@]2(C)C(CC(OC(C)=O)[C@@]3(C)C4=CC(=O)OC(c5ccoc5)[C@]4(C)CCC23)C1(C)C (some centres undefined),13µM*,.,.,-1%,.,.
CCN(CC)C(=S)NC(=O)c1cccnc1,2.5µM*,-5%,-7%,5.6µM*,-5%,i
Cc1ccc(C(=O)c2c(N)c(C(=O)Nc3cccc(C(F)(F)F)c3)c3ccccn23)cc1,.,-13%,-5%,.,4%,i
Fc1ccc(CNC(=S)Nc2ccccc2Cl)cc1,11µM*,6%,-4%,?,-9%,i
CC(=O)C1=C(c2ccccc2)N(C(C)=O)n2c(nnc2C2CCCCC2)S1,.,11µM*,11µM*,.,.,.
COc1ccccc1NC(=S)NCCc1ccc(F)cc1,5µM*,-1%,13%,-2%[10 µM],-3%,i
CCCCNC(=S)NNC(=O)C12CC3CC(CC(C3)C1)C2,14µM*,-7%,6%,?,-3%,i
C=CCNC(=O)c1ccccc1NC(=O)c1ccccc1,18%,-3%,0%,-5%,10%,i
CC(=O)N1CCN(c2ccc(NC(=O)c3ccc4c(c3)OCCO4)cc2Cl)CC1,1%,-11%,2%,-3%,19%,i
O=C(N/N=C/c1cccc2ccccc12)c1cccnc1,-4%,0%,?,20%,1%,i
COC(=O)COc1ccc(S(=O)(=O)Nc2ccc(C(N)=O)cc2)cc1C,21%,-94%,16µM*,?,-2%,i
COc1ccc(CNc2ncnc3sccc23)cc1OC,?,5%,4%,11µM*,-21%,i
Cc1cc(C(=O)Cn2ncc(Cl)c(Cl)c2=O)c(C)n1CC(F)(F)F,?,-42%,?,?,?,?
CCOC(=O)Cc1csc(-n2sc3ccccc3c2=O)n1,11µM*,4%,9%,?,8%,?
CCC(=O)N1CCc2cc(S(=O)(=O)CCC(=O)Nc3ccc(OC(F)(F)F)cc3)ccc21,.,-18%,11µM*,.,-22%,i
CO[C@H]1COC(=O)C/C=C\[C@@H](C)COC(=O)[C@@H](CCSC)NC(=O)C/C=C\[C@@H]1C,-30%[10 µM],.,.,6%[10 µM],.,.
COc1ccc(C2CC(c3ccccc3)n3nnnc3N2)cc1 (centres undefined),0%,-28%,-1%,-4%,0%,i
COc1cccc(CNC(=O)C2CCN(Cc3cc4ccccc4n3Cc3ccc(C)cc3)CC2)c1,.,-6%,-25%,.,-12%,?
